Assay results taken from PubChem BioAssay AID1851 (National Center for Advancing Translational Sciences (NCATS), 2009).
The whole screen tested about 16,000 compounds, of which about 5,700 (36%) were called active. Inconclusive results (about 24%) are left out. Calls come from the whole dose curve; as a rule, active = well fitted curve in the direction sought with a large enough effect; inconclusive = small, poorly fitted or top-dose-only effect, or effect the other way; inactive = no such curve, though single readings can be large or run the other way. Some of the results follow.

What follows are compounds tested against Cytochrome P450 1A2 (Homo sapiens) (UniProt P05177) (assay: Cytochrome panel assay with activity outcomes). Conditions: recombinant CYP, pro-luciferin dealkylation, luminescence, p450-cyp1a2; series mostly up to 57.1 µM; activity, negative = inhibition: at the top concentration.
Chain of Cytochrome P450 1A2 (Homo sapiens) (P05177 whole entry, looked up): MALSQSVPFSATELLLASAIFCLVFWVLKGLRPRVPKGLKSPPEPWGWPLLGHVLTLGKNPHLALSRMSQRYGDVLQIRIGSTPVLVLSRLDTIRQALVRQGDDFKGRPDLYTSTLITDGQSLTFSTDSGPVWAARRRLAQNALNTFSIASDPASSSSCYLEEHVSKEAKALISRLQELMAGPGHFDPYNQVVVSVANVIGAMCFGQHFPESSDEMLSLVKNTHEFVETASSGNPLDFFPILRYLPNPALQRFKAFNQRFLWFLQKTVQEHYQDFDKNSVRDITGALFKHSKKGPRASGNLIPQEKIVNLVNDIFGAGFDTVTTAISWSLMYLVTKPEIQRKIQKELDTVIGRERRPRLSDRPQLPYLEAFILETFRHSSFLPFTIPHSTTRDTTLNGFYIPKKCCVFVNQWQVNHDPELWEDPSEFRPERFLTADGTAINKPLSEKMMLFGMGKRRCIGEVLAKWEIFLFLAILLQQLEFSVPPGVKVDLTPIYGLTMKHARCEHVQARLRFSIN
% is set by controls: 0 for no effect and ±100 for the full control effect.

Question: For `NC[C@H]1O[C@H](n2cnc3c(N)ncnc32)C[C@@H]1O`, which “activity, negative = inhibition” value is on record?
Answer: -9.51% [at 11.4 µM] (inactive)

Question: Which AC50 does the source give for `CC(C)(CO)Cc1cc(C(C)(C)C)c(O)c(C(C)(C)C)c1` here?
Answer: 25.1 µM (active)

Question: For `c1csc(CNc2ccnc(-c3ccc4c(c3)OCO4)n2)c1`, which AC50 is on record?
Answer: 0.316 µM (active)

Question: Which AC50 does the source give for `CCOC(=O)CSC1=NC(=O)/C(=C\c2ccc(OC(C)=O)cc2)S1` here?
Answer: 25.1 µM (active)

Question: With `CC1=NN(c2ccccc2)C(=O)C1` as the compound, how does the AC50 read?
Answer: 12.6 µM (active)

Question: `Cc1cc(C)c(NC(=O)C[C@H](CC(=O)O)c2cccc3ccccc23)c(C(=O)N2CCC3(CCCC3)CC2)c1` was tested. Which “activity, negative = inhibition” value did it give?
Answer: 2.66% (inactive)

Question: How did the “activity, negative = inhibition” value turn out when `COCCN1CN=C(Nc2nc3ccccc3s2)NC1` was run?
Answer: -46.1% (inactive)

Question: For `CSc1nc(Oc2ccc(=O)[nH]n2)nc(N(C)C)n1`, which “activity, negative = inhibition” value is on record?
Answer: -8.98% (inactive)

Question: How did the “activity, negative = inhibition” value turn out when `O=C(c1cnccn1)N1CCC2(CC1)CN(c1ccccc1)C2` was run?
Answer: -2.2% (inactive)

Question: Which “activity, negative = inhibition” value does the source give for `N#Cc1cccc(NC(=O)N2CC[C@@]3(CCCN(C(=O)c4ccncc4)C3)C2)c1` here?
Answer: -17.2% (inactive)

Question: For `CC(=O)/C(=N\N=C(N)N)c1ccccc1`, which activity, negative = inhibition is on record?
Answer: -17.2% [at 2.29 µM] (inactive)

Question: With `CC(C)(N=NC(C)(C)C1=NCCN1)C1=NCCN1` as the compound, how does the “activity, negative = inhibition” value read?
Answer: -3.55% [at 11.4 µM] (inactive)

Question: `CCOC(=O)NNC1CC(=O)N(c2ccc(OC)cc2)C1=O` (stereo unspecified) was tested. Which “activity, negative = inhibition” value did it give?
Answer: -9.03% (inactive)

Question: Which AC50 does the source give for `O=S(=O)(c1cccc2c(I)cccc12)N1CCCNCC1` here?
Answer: 10 µM (active)

Question: With `CN(C)/C=C/C(=O)c1ccc(F)cc1` as the compound, how does the AC50 read?
Answer: 11.2 µM (active)

Question: `O=S(=O)(c1ccccc1)N1CCC2(CCCN(c3cccc(-c4ccccc4)c3)C2)CC1` was tested. Which “activity, negative = inhibition” value did it give?
Answer: 1.5% (inactive)

Question: Which AC50 does the source give for `CC(=O)N1c2c(cc(Br)cc2S(=O)(=O)NCC2COc3ccccc3O2)CC1C` (stereo unspecified) here?
Answer: 3.16 µM (active)

Question: For `CN(C)c1nc(-c2cccnc2)nc2ccccc12`, which AC50 is on record?
Answer: 0.126 µM (active)

Question: `CN(C)c1ccc(-c2nccc(Nc3ccc(F)cc3)n2)cc1` was tested. Which AC50 did it give?
Answer: 0.501 µM (active)

Question: For `O=c1onc2n1-c1cc(Br)ccc1OC2`, which AC50 is on record?
Answer: 0.794 µM (active)

Question: `C[N+](C)(C)c1cc2c(nn1)Nc1ccccc1S2` was tested. Which AC50 did it give?
Answer: 2 µM (active)

Question: Which activity, negative = inhibition does the source give for `O=C(O)[C@@H]1[C@@H]2C[C@H]([C@@H](Br)[C@H]2N2C(=O)CCC2=O)[C@@H]1C(=O)O` here?
Answer: -15.8% [at 2.29 µM] (inactive)

Question: `Cc1cccc(CNc2cc(-c3ccccc3Cl)ncn2)c1` was tested. Which AC50 did it give?
Answer: 3.16 µM (active)

Question: For `COc1ncc2ncc(=O)n(C)c2n1`, which AC50 is on record?
Answer: 12.6 µM (active)

Question: `COc1ccc(NC(=O)N2CC3(CCN(C(=O)c4csnn4)CC3)C2)cc1` was tested. Which “activity, negative = inhibition” value did it give?
Answer: 2.39% (inactive)

Question: How did the “activity, negative = inhibition” value turn out when `Cc1nc2ccccn2c1/C(O)=C1\C(=O)C(=O)N(CCN2CCOCC2)C1c1cccnc1` (stereo unspecified) was run?
Answer: -17.5% (inactive)

Question: `O=[N+]([O-])c1cccc(/C=N/Nc2cc(Cl)nc(-c3ccccc3)n2)c1` was tested. Which AC50 did it give?
Answer: 1.26 µM (active)

Question: `O=C(Nc1ccc(OC(=O)c2cccnc2)cc1)c1cccnc1` was tested. Which “activity, negative = inhibition” value did it give?
Answer: -22.8% (inactive)

Question: With `O=C1C2C3C=CC(C3)C2C(=O)N1/N=C/c1cn(Cc2ccc(F)cc2)c2ccccc12` (stereo unspecified) as the compound, how does the “activity, negative = inhibition” value read?
Answer: -24.6% (inactive)

Question: `CNC(=O)c1sc(-c2cccnc2)nc1C` was tested. Which AC50 did it give?
Answer: 14.1 µM (active)

Question: How did the AC50 turn out when `C[C@@H]1CN(CCCn2c3ccccc3c3ccccc32)C[C@H](C)N1` was run?
Answer: 0.794 µM (active)

Question: For `COc1ccc(CNc2nc3nc4c(c(=O)n3[nH]2)CCC4)cc1`, which “activity, negative = inhibition” value is on record?
Answer: -14.6% (inactive)

Question: Which activity, negative = inhibition does the source give for `CO[C@]1(NC(=O)[C@H](C(=O)O)c2ccc(O)cc2)C(=O)N2C(C(=O)O)=C(CSc3nnnn3C)CO[C@H]21` here?
Answer: -1.45% [at 25.6 µM] (inactive)

Question: With `Cc1cc(OC(=O)c2ccc(Cl)cc2)cc(=O)n1C` as the compound, how does the AC50 read?
Answer: 25.1 µM (active)

Question: How did the “activity, negative = inhibition” value turn out when `Oc1ccc([C@@H]2CNCc3sccc32)cc1O` was run?
Answer: 3.98% (inactive)

Question: With `COc1cc(-c2ccc(N=Nc3ccc4c(S(=O)(=O)O)cc(S(=O)(=O)O)c(N)c4c3O)c(OC)c2)ccc1N=Nc1ccc2c(S(=O)(=O)O)cc(S(=O)(=O)O)c(N)c2c1O` as the compound, how does the AC50 read?
Answer: 12.6 µM (active)

Question: For `Nc1ccccc1CCCC(=O)O`, which activity, negative = inhibition is on record?
Answer: 4.62% [at 11.4 µM] (inactive)

Question: `COc1ccc(NC(=O)N2CC[C@@]3(CCCNC3)C2)cc1` was tested. Which “activity, negative = inhibition” value did it give?
Answer: -8.34% (inactive)

Question: How did the “activity, negative = inhibition” value turn out when `CCN1CCN(CCCNC(=O)C(NC(=O)C2CCC(C)CC2)C(C)C)CC1` (stereo unspecified) was run?
Answer: -16.2% (inactive)

Question: `O=C(c1ccco1)N1CCN(C(=O)c2nn3cccnc3c2Cl)CC1` was tested. Which “activity, negative = inhibition” value did it give?
Answer: 12.2% (inactive)

Question: For `CC(C)(O)C#Cc1ccc(C(=O)NCc2cccs2)s1`, which AC50 is on record?
Answer: 15.8 µM (active)

Question: With `O=C(NCCNc1ccc([N+](=O)[O-])cc1)c1ccccc1Br` as the compound, how does the “activity, negative = inhibition” value read?
Answer: -27.5% (inactive)

Question: With `CCOC(=O)C1=C[C@@]2(CC)CCCN3CCc4c(n1c1ccccc41)[C@H]32` as the compound, how does the “activity, negative = inhibition” value read?
Answer: -14.8% [at 25.6 µM] (inactive)

Question: For `CC(C)(C)c1cccc(Oc2nn[nH]n2)c1`, which “activity, negative = inhibition” value is on record?
Answer: -3.32% (inactive)

Question: `CCNc1ncc2nc(-c3cn(C)c4ccccc34)c(=O)n(CCC#N)c2n1` was tested. Which AC50 did it give?
Answer: 5.01 µM (active)

Question: Which “activity, negative = inhibition” value does the source give for `O=C(N/N=C/c1ccco1)/C(=C/c1cccc([N+](=O)[O-])c1)NC(=O)c1ccccc1` here?
Answer: 12.9% (inactive)

Question: Which “activity, negative = inhibition” value does the source give for `CC(C(=O)NC1CCCC1)N(C(=O)c1snc(C(N)=O)c1N)c1ccc2c(c1)OCCO2` (stereo unspecified) here?
Answer: -27.6% (inactive)

Question: How did the “activity, negative = inhibition” value turn out when `CCCC(=O)Nc1nnc(CCN2CCCCC2)s1` was run?
Answer: -3.37% (inactive)

Question: Which activity, negative = inhibition does the source give for `Cc1cc(Cl)nc2ccc(Cc3ccc4nc(Cl)cc(C)c4c3)cc12` here?
Answer: -13.2% [at 2.29 µM] (inactive)

Question: With `CC(=O)Nc1ccc(NC(=O)c2ccccc2CC[N+](=O)[O-])cc1` as the compound, how does the “activity, negative = inhibition” value read?
Answer: -12.1% (inactive)

Question: For `CC(=O)Nc1ccnc(-c2cccnc2)n1`, which AC50 is on record?
Answer: 2.51 µM (active)

Question: How did the AC50 turn out when `Cc1ccccc1-c1nc(N(C)C)c2ccccc2n1` was run?
Answer: 0.631 µM (active)

Question: `COC(=O)c1c(-c2cc(OC)c(OC)c(OC)c2)c2ccc(OCc3ccccn3)cc2c(=O)n1-c1ccc(N)cc1` was tested. Which “activity, negative = inhibition” value did it give?
Answer: -16% (inactive)

Question: With `CN1CCN(c2ncnc3ccc(-c4ccccc4Cl)cc23)CC1` as the compound, how does the AC50 read?
Answer: 1.58 µM (active)

Question: For `CN(C)c1ccc(/C=N\NC(=O)c2cnc3ccccc3c2)cc1`, which AC50 is on record?
Answer: 1.58 µM (active)

Question: For `O=C(O)c1cc(=O)[nH]c(SCc2ccccc2)n1`, which activity, negative = inhibition is on record?
Answer: -12% [at 11.4 µM] (inactive)
